From PubChem BioAssay (EPA / NIEHS)
Calls of active or inactive are those of the source. The calls were made as follows: active = hit-call score of the fitted dose curve at least 0.9, where 1 is the maximum; inactive = score below 0.9.

What was measured:
[1] = ATG_GLI_CIS: Attagene CIS-FACTORIAL HepG2 Assay for human Zinc Finger Protein GLI1 (AID 2282945); details: HepG2, Attagene cis-factorial reporter mRNA, GLI element; actives raise or lower the signal
Summary of the method: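 Bidirectional curve fits relative to DMSO, using reporter mRNA levels from RT-PCR plus capillary electrophoresis. Cells were HepG2 transiently carrying cis-regulated reporter constructs, harvested 24 h after dosing.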

[2] = biological target: Bile acid receptor (Homo sapiens) (UniProt Q96RI1); assay: ATG_IR1_CIS: Attagene CIS-FACTORIAL HepG2 Assay for human Nuclear Receptor Subfamily 1 Group H Member 4 (NR1H4), IR1 submotif (AID 2282946); details: IR1 reporter transcription, actives raise or lower the signal
Bile acid receptor (Homo sapiens), sequence (Q96RI1 whole entry, looked up, the tested form may be a part): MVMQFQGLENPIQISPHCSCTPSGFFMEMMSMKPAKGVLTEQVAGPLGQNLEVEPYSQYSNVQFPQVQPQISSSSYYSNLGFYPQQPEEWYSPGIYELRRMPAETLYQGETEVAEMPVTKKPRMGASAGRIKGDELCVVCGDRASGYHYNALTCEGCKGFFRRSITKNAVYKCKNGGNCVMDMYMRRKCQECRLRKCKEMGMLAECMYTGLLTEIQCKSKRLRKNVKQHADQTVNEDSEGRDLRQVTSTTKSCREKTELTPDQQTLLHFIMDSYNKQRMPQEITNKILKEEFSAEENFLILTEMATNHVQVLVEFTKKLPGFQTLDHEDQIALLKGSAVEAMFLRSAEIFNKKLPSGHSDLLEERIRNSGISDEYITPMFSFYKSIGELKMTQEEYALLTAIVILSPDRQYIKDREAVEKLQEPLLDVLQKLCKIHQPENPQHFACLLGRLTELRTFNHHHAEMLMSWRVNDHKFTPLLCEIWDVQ
Summary of the method: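 Cells (human HepG2) carry transiently transfected cis-promoter reporter transcription units. Compounds are incubated 24 h, total RNA is reverse-transcribed and amplified, and labelled fragments are resolved by capillary electrophoresis. Curves use DMSO as baseline.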

[3] = ATG_ISRE_CIS: Attagene CIS-FACTORIAL HepG2 Assay for human Interferon Regulatory Factor 1 (IRF1) binding to an Interferon-Stimulated Response Element (ISRE) (AID 2282948); details: HepG2 ISRE cis-reporter (Attagene), mRNA transcription readout; actives raise or lower the signal
Summary of the method: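 Transfected HepG2 (multiple reporter transcription units, cis elements) dosed 24 h. RNA → oligo(dT) RT → PCR → 6-FAM primer extension → HpaI → CE. DMSO = negative control/baseline.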

[4] = ATG_M_32_CIS: Attagene CIS-FACTORIAL HepG2 Assay for M32 Transcription Factor (Internal Marker) (AID 2282949); details: HepG2 Attagene cis-factorial M32 reporter, mRNA; actives raise or lower the signal;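 also: background control marker of the multiplexed CIS panel rather than a real target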
Summary of the method: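 HepG2 cells transiently transfected with multiplexed cis-regulated reporter units, dosed 24 h. Reporter mRNA quantified by RT-PCR, 6-FAM labelling, HpaI digestion and capillary electrophoresis; bidirectional fit vs DMSO.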

[5] = ATG_M_06_CIS: Attagene CIS-FACTORIAL HepG2 Assay for M06 Transcription Factor (Internal Marker) (AID 2282950); details: HepG2 Attagene CIS-FACTORIAL M06 internal marker reporter; actives raise or lower the signal
Summary of the method: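 HepG2 cells transiently transfected with cis-regulated multiple reporter transcription units were exposed to chemical for 24 h; reporter mRNA was quantified by RT-PCR, 6-FAM primer labelling, HpaI digestion and capillary electrophoresis, fitted bidirectionally against DMSO.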

[6] = biological target: Hepatocyte nuclear factor 6 (Homo sapiens) (UniProt Q9UBC0); assay: ATG_HNF6_CIS: Attagene CIS-FACTORIAL HepG2 Assay for human Hepatocyte Nuclear Factor 6 (HNF6) (AID 2282952); details: HepG2 Attagene cis-factorial HNF6 reporter transcription; actives raise or lower the signal
Hepatocyte nuclear factor 6 (Homo sapiens), sequence (Q9UBC0 whole entry, looked up): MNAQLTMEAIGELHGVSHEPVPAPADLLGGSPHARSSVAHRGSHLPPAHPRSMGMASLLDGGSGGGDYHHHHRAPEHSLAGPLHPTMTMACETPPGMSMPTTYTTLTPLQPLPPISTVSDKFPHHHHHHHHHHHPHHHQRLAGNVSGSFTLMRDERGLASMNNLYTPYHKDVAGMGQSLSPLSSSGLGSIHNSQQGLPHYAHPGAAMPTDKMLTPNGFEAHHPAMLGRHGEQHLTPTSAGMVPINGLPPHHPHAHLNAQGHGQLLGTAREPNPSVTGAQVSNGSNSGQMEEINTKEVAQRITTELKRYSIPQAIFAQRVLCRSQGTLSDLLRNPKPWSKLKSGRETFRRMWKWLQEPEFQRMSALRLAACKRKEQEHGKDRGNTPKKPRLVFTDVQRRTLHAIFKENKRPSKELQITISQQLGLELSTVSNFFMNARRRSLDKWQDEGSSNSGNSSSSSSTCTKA
Summary of the method: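 Transiently transfected HepG2 cells expressing cis-regulated reporter transcription units were exposed to chemical for 24 h in a 24-well format. Reporter transcript abundance was determined by fluorescence capillary electrophoresis.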

[7] = biological target: Heat shock factor protein 1 (Homo sapiens) (UniProt Q00613); assay: ATG_HSE_CIS: Attagene CIS-FACTORIAL HepG2 Assay for human Heat Shock Transcription Factor 1 (HSE) (AID 2282953); details: HepG2 HSE cis-reporter, Attagene RNA transcription; actives raise or lower the signal
Heat shock factor protein 1 (Homo sapiens), sequence (Q00613 whole entry, looked up): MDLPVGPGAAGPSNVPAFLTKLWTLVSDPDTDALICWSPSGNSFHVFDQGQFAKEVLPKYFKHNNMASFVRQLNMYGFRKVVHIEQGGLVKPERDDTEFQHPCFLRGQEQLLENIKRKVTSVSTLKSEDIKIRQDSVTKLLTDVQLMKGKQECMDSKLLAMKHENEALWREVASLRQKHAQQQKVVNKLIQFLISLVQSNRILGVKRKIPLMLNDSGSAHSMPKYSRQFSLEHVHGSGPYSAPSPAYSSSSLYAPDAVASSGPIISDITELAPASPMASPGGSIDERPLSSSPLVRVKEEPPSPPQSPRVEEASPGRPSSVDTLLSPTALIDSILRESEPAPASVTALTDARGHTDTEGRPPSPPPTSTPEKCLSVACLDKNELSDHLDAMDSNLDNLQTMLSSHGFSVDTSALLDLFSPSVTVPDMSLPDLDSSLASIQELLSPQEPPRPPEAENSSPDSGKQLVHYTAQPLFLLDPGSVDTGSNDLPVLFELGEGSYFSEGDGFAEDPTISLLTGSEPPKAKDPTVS
Summary of the method: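 HepG2 cells transiently transfected with multiple reporter transcription units under cis-regulatory promoter control, measuring endogenous transcription factor activity. After 24 h chemical exposure, reporter mRNA quantified by RT-PCR, fluorescent labelling, HpaI digestion and capillary electrophoresis; bidirectional fit versus DMSO.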

[8] = ATG_MRE_CIS: Attagene CIS-FACTORIAL HepG2 Assay for human Metal Responsive Element (MRE) (AID 2282954); details: HepG2 MRE cis-reporter transcription, Attagene multiplex; actives raise or lower the signal
Summary of the method: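 Transient MRTU transfection of HepG2 (FuGene 6); 24 h dosing; total RNA → oligo(dT) RT, PCR, 6-FAM primer extension, HpaI cut, CE. Bidirectional fit vs DMSO.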

[9] = ATG_PBREM_CIS: Attagene CIS-FACTORIAL HepG2 Assay for human Phenobarbital-responsive Enhancer Module (PBREM) (AID 2282955); details: HepG2 PBREM cis-reporter, Attagene multiplexed transcription; actives raise or lower the signal
Summary of the method: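 After a 24 h incubation with test chemical, transfected HepG2 cells yield total RNA; reporter-specific RT-PCR products are fluorescently labelled, HpaI-digested and resolved by capillary electrophoresis against ROX size standards.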

[10] = biological target: Paired box protein Pax-6 (Homo sapiens) (UniProt P26367); assay: ATG_Pax6_CIS: Attagene CIS-FACTORIAL HepG2 Assay for human Paired Box 6 (PAX6) (AID 2282956); details: HepG2 CIS-FACTORIAL PAX6 reporter transcription, RNA readout; actives raise or lower the signal
Paired box protein Pax-6 (Homo sapiens), sequence (P26367 whole entry, looked up): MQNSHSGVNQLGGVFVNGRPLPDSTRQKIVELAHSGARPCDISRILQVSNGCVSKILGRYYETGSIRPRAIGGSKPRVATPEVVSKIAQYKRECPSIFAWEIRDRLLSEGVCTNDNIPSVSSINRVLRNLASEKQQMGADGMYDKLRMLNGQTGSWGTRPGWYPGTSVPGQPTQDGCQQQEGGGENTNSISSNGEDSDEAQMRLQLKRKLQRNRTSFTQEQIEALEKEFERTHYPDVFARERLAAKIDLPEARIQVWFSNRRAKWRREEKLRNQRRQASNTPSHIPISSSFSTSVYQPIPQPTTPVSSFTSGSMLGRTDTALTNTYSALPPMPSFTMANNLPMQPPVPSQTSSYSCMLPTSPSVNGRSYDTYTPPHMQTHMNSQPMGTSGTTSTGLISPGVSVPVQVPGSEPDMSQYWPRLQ
Summary of the method: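 Transient MRTU transfection of HepG2 → compound exposure 24 h → TriZol RNA, oligo(dT) RT → PCR, 6-FAM primer extension, HpaI cut → capillary electrophoresis; activity fitted both directions against DMSO.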

[11] = ATG_PXRE_CIS: Attagene CIS-FACTORIAL HepG2 Assay for human Pregnane X Receptor Element (PXRE) (AID 2282957); details: HepG2 Attagene CIS-FACTORIAL PXRE reporter, mRNA; actives raise or lower the signal
Summary of the method: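 Cis-element reporter mRNA in human hepatoma HepG2 cells is measured 24 h post-dosing by RT-PCR, primer-extension labeling and capillary electrophoresis; gain or loss of signal is fitted relative to DMSO.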

[12] = ATG_RORE_CIS: Attagene CIS-FACTORIAL HepG2 Assay for human RAR-related Orphan Receptor Element (RORE) (AID 2282959); details: HepG2 Attagene cis-factorial RORE reporter, mRNA; actives raise or lower the signal
Summary of the method: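 Fluorescence intensity of reporter-specific cDNA fragments, separated by capillary electrophoresis, gives the signal. Source: HepG2 liver cells transiently transfected with cis-element reporters and exposed 24 h; DMSO-normalized bidirectional fit.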

[13] = ATG_Sox_CIS: Attagene CIS-FACTORIAL HepG2 Assay for human SRY-box transcription factor (SOX) (AID 2282960); details: HepG2 Attagene cis-factorial SOX reporter, mRNA; actives raise or lower the signal
Summary of the method: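 After 24 h of chemical treatment, transfected HepG2 reporter cells are lysed for total RNA. Transcript levels come from RT-PCR with labelled primer extension and capillary electrophoresis, analysed bidirectionally versus DMSO.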

[14] = biological target: Transcription factor Sp1 (Homo sapiens) (UniProt P08047); assay: ATG_Sp1_CIS: Attagene CIS-FACTORIAL HepG2 Assay for human Specificity Protein 1 (Sp1) (AID 2282961); details: HepG2 Sp1 cis-reporter transcription, actives raise or lower the signal
Transcription factor Sp1 (Homo sapiens), sequence (P08047 whole entry, looked up): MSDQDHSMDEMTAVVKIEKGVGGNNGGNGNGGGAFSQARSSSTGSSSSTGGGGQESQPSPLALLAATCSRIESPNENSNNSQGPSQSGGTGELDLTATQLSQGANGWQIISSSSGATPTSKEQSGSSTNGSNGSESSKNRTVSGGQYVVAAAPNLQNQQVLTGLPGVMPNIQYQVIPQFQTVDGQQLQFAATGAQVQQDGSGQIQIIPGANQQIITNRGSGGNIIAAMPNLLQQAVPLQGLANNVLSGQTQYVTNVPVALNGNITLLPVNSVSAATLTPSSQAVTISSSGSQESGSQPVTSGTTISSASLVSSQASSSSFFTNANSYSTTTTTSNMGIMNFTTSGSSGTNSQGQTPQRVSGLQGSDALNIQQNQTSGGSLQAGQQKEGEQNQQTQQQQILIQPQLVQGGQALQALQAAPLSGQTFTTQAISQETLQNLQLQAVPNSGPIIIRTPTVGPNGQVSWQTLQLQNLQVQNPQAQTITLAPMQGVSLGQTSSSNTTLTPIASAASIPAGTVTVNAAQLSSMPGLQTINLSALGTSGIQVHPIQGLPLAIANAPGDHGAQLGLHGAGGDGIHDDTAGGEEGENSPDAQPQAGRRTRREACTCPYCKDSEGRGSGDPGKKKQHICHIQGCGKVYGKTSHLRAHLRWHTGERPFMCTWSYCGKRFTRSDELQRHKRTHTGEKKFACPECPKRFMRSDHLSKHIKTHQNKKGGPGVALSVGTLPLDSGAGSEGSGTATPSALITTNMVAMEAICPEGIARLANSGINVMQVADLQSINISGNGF
Summary of the method: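 Sp1-driven reporter mRNA, read as capillary electrophoresis fluorescence after RT-PCR, in transiently transfected HepG2 cells dosed for 24 h; signal change in either direction relative to DMSO.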

[15] = ATG_SREBP_CIS: Attagene CIS-FACTORIAL HepG2 Assay for human Sterol Regulatory Element Binding (SREBP) (AID 2282962); details: HepG2 Attagene cis-factorial SREBP reporter, mRNA; actives raise or lower the signal
Summary of the method: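 Transfected HepG2 (cis-regulated reporter library, endogenous TFs) → compound 24 h → total RNA → oligo(dT) RT → reporter-specific PCR → FAM primer extension, HpaI cut → CE fluorescence. Fit bidirectional vs DMSO.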

[16] = biological target: Signal transducer and activator of transcription 3 (Homo sapiens) (UniProt P40763); assay: ATG_STAT3_CIS: Attagene CIS-FACTORIAL HepG2 Assay for human Signal Transducer and Activator of Transcription 3 (STAT3) (AID 2282963); details: HepG2, Attagene cis-factorial STAT3 reporter transcription; actives raise or lower the signal
Signal transducer and activator of transcription 3 (Homo sapiens), sequence (P40763 whole entry, looked up): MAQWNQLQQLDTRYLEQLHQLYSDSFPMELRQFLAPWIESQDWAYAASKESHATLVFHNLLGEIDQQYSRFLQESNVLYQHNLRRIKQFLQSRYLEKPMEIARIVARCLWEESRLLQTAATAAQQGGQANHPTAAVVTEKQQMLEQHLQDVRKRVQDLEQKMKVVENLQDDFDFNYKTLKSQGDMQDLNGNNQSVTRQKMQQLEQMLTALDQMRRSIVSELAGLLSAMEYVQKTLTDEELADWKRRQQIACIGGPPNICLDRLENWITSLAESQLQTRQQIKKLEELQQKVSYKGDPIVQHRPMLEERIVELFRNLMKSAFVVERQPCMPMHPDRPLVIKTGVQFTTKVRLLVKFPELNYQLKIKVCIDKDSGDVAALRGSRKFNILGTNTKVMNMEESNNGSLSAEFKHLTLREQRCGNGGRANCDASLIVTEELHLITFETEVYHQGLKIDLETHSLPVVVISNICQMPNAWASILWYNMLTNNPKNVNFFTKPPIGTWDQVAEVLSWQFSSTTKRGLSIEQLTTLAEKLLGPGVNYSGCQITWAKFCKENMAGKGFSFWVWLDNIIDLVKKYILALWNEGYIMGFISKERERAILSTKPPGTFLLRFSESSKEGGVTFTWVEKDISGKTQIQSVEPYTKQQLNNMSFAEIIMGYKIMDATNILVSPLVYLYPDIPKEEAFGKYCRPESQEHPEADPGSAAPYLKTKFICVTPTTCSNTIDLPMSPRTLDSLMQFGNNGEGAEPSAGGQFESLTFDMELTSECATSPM
Summary of the method: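 Endogenous STAT3-responsive cis-element activity was read in transiently transfected HepG2 cells after 24 h treatment. Reporter transcripts were quantified via RT-PCR and capillary electrophoresis, with DMSO as negative control and bidirectional curve fitting.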

[17] = ATG_TA_CIS: Attagene CIS-FACTORIAL HepG2 Assay for human TA Basal Promoter (AID 2282964); details: HepG2 Attagene CIS-factorial TA basal promoter reporter; actives raise or lower the signal
Summary of the method: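 HepG2 cells transiently transfected with multiplexed cis-promoter reporter units, dosed 24 h. Reporter mRNA measured by RT-PCR, 6-FAM labelling, HpaI digestion and capillary electrophoresis; bidirectional fit versus DMSO baseline, serving as background control.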

[18] = ATG_GRE_CIS: Attagene CIS-FACTORIAL HepG2 Assay for human Glucocorticoid Response Elements (GRE) (AID 2282947); details: HepG2 GRE cis-reporter, Attagene multiplex mRNA; actives raise or lower the signal
Summary of the method: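 Transient MRTU transfection of human HepG2 liver cells; cis-regulated reporters report endogenous factors. 24 h dosing → RNA isolation → RT-PCR → 6-FAM primer extension → HpaI cut → CE fragment analysis. Bidirectional fit, DMSO negative control.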

[19] = biological target: Hypoxia-inducible factor 1-alpha (Homo sapiens) (UniProt Q16665); assay: ATG_HIF1a_CIS: Attagene CIS-FACTORIAL HepG2 Assay for human Hypoxia Inducible Factor 1 (HIF1A) (AID 2282951); details: HepG2 Attagene cis-factorial HIF1a reporter transcription; actives raise or lower the signal
Hypoxia-inducible factor 1-alpha (Homo sapiens), sequence (Q16665 whole entry, looked up): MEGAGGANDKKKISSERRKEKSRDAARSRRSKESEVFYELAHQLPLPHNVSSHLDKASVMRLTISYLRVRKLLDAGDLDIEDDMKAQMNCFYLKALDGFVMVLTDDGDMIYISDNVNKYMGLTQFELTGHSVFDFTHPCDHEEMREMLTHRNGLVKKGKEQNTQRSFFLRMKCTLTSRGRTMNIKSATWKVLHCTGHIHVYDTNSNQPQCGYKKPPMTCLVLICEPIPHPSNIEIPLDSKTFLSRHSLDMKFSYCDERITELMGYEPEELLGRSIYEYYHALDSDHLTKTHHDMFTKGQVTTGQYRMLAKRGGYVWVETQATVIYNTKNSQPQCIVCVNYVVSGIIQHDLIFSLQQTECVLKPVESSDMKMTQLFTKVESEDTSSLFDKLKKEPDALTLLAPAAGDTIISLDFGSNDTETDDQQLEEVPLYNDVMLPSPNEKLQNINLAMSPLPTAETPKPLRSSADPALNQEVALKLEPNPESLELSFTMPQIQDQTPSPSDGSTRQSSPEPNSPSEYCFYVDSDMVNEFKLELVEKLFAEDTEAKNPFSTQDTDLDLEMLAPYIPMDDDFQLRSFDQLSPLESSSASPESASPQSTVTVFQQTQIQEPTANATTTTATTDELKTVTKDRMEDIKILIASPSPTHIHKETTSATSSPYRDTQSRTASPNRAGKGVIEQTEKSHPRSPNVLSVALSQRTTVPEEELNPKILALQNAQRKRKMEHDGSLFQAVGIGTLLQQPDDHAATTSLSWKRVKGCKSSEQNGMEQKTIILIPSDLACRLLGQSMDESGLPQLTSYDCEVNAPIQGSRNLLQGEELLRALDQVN
Summary of the method: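 In this multiplexed cell assay, HepG2 cells bearing transfected cis reporters are dosed for 24 h and reporter mRNA is read by RT-PCR plus capillary electrophoresis; signal increases and decreases are both scored against DMSO.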

[20] = ATG_PPRE_CIS: Attagene CIS-FACTORIAL HepG2 Assay for human Peroxisome Proliferator-activated Response Element (PPRE) (AID 2282958); details: HepG2 PPRE cis-element reporter, Attagene transcription factor profiling; actives raise or lower the signal
Summary of the method: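 Multiplexed reporter transcription units under cis-regulatory promoters were transfected into HepG2 cells to capture endogenous factor activity. A 24 h incubation preceded RNA isolation and fluorescent RT-PCR fragment analysis.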

Measured: AC50

CC1(C)CC(N=C=O)CC(C)(CN=C=O)C1 (stereo not given)
active: [11] 55.6 µM
not listed: [18] | [19] | [20]
inactive: all other assays above

CCCCCCCCCCC
not listed: [2] | [14] | [19] | [20]
inactive: all other assays above

C[C@]12C=CC(=O)C=C1CC[C@@H]1[C@@H]2C(=O)C[C@@]2(C)[C@H]1CC[C@]2(O)C(=O)CO
active: [11] 55.6 µM
not listed: [2] | [18] | [20]
inactive: all other assays above

O=[N+]([O-])C(CO)(CO)CO
active: [11] 48.1 µM
not listed: [2] | [9] | [18]
inactive: all other assays above

Cc1ccc(N(C)C)cc1
active: [11] 27.4 µM
not listed: [2] | [7] | [12] | [19]
inactive: all other assays above

CC1=C(/C=C/C(C)=C/C=C/C(C)=C/CO)C(C)(C)CCC1
active: [6] 158 µM | [7] 197 µM | [8] 106 µM | [10] 49.1 µM | [11] 0.464 µM | [20] 47.6 µM | [12] 27.9 µM
not listed: [2] | [18]
inactive: all other assays above

CC(=O)C(C)=CC1C(C)=CCCC1(C)C (stereo not given)
active: [11] 22.9 µM
not listed: [2] | [14] | [19]
inactive: all other assays above

O=C(OCCCCCOC(=O)c1ccccc1)c1ccccc1
not listed: [2] | [14] | [19]
inactive: all other assays above

CCNc1cccc(C)c1
active: [19] 60.8 µM
not listed: [2] | [18]
inactive: all other assays above

CCOc1ccc2c(c1)C(C)=CC(C)(C)N2
active: [7] 152 µM | [8] 148 µM | [10] 100 µM | [11] 1.91 µM | [20] 78.8 µM | [12] 100 µM | [17] 100 µM
not listed: [2] | [14] | [18] | [19]
inactive: all other assays above

O=C(N[C@@H](Cc1ccccc1)[C@@H](O)C(=O)N1C[C@@H](O)[C@@H](O)C1)c1cc2cc(Cl)ccc2[nH]1
active: [8] 100 µM | [17] 128 µM
not listed: [2] | [9] | [14] | [19]
inactive: all other assays above

CN1CCCC1=O
not listed: [2] | [9] | [18] | [20]
inactive: all other assays above

CC=Cc1ccc(O)c(OC)c1
active: [11] 26.1 µM
not listed: [2] | [14] | [18] | [19]
inactive: all other assays above

CCCCCCC(=O)OCC
active: [11] 30.1 µM
not listed: [2] | [14] | [18]
inactive: all other assays above

Cc1cccc(Nc2cc(Cl)nc(SCC(=O)O)n2)c1C
active: [11] 29.8 µM
not listed: [2] | [14] | [19] | [20]
inactive: all other assays above
